Assay results taken from PubChem BioAssay (NCI).
Compounds without any hit were thinned out: in the full panel of roughly 83,000, 20% have a hit.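 Cell lines were cultured in 96-well plates, exposed to a single compound concentration, and assessed for percent growth 48 hours later.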 Values without a mark were called inactive. Calls of active or inactive are those of the source. The calls were made as follows: active = growth percent below 10; inactive = the rest.

Tests used:
Assay in all cases: NCI-60 one-dose screen, 48 h (100 = growth as untreated, 0 = no growth, -100 = all killed)
Settings in all cases: 10 µM unless noted
HCT-15 colon = test system: HCT-15 colon
HT29 colon = test system: HT29 colon
SNB-75 CNS = test system: SNB-75 CNS
U251 CNS = test system: U251 CNS
PC-3 prostate = test system: PC-3 prostate
SK-MEL-5 melanoma = test system: SK-MEL-5 melanoma
LOX IMVI melanoma = test system: LOX IMVI melanoma
SK-MEL-28 melanoma = test system: SK-MEL-28 melanoma
SK-MEL-2 melanoma = test system: SK-MEL-2 melanoma
EKVX NSCLC = test system: EKVX NSCLC
SN12C renal = test system: SN12C renal
UO-31 renal = test system: UO-31 renal
TK-10 renal = test system: TK-10 renal
ACHN renal = test system: ACHN renal
CAKI-1 renal = test system: CAKI-1 renal
A498 renal = test system: A498 renal
CCRF-CEM leukemia = test system: CCRF-CEM leukemia
UACC-62 melanoma = test system: UACC-62 melanoma
MOLT-4 leukemia = test system: MOLT-4 leukemia

| SMILES | growth (HCT-15 colon) | growth (HT29 colon) | growth (SNB-75 CNS) | growth (U251 CNS) | growth (PC-3 prostate) | growth (SK-MEL-5 melanoma) | growth (LOX IMVI melanoma) | growth (SK-MEL-28 melanoma) | growth (SK-MEL-2 melanoma) | growth (EKVX NSCLC) | growth (SN12C renal) | growth (UO-31 renal) | growth (TK-10 renal) | growth (ACHN renal) | growth (CAKI-1 renal) | growth (A498 renal) | growth (CCRF-CEM leukemia) | growth (UACC-62 melanoma) | growth (MOLT-4 leukemia) |
| --- | --- | --- | --- | --- | --- | --- | --- | --- | --- | --- | --- | --- | --- | --- | --- | --- | --- | --- | --- |
| NNC(=O)c1nc2ccccc2[nH]1 | 108% | 103% | 97.4% | 86.2% | 96.7% | 103% | 95.3% | 111% | 99.4% | 102% | 102% | 101% | 111% | 107% | 94.9% | 96.2% | 109% | – | – |
| COc1cc2c(cc1OC)C(=O)/C(=C/c1cc(-c3ccc4c(c3)OCO4)n[nH]1)C2 | -39.9% (active) | -29.5% (active) | -4.64% (active) | -75.5% (active) | -65.7% (active) | 48.4% | – | 0.563% (active) | 81.3% | – | 6.08% (active) | -72.6% (active) | -9.8% (active) | -7.41% (active) | 56.4% | 25.8% | – | 25.8% | – |
| CC(=O)NC1=C(C#N)C(c2ccccc2Cl)c2c(ccc3ccccc23)O1 (stereo not drawn) | 32% | 51.6% | 30.1% | 69.3% | 60.6% | 56.7% | – | 66.4% | 59.2% | 63.5% | 70.8% | 49.8% | 141% | 65% | 37.2% | 56.2% | 60.8% | 36.6% | 50.2% |
| CN(C)c1ccc(N=C2C=CC(=O)C=C2)cc1 | 97.7% | 97.1% | 77.6% | 76.5% | 64.4% | 87.2% | 80.6% | 97.4% | 97.1% | 75.3% | 92% | 73.7% | 111% | 69.3% | 81% | 93.1% | 75.5% | – | 51.3% |
| Nc1nc2c(c(=O)[nH]1)C(c1ccc3c(c1)OCO3)C=C(C(=O)O)N2 (stereo not drawn) | 111% | 108% | 85.6% | 101% | 113% | 102% | – | 96.2% | 116% | – | 113% | 102% | 117% | 111% | 97.1% | 94.7% | 126% | 116% | 106% |
| O=S(=O)(NCCNc1cc(-c2cn(-c3ccccc3)nc2-c2cccc(O)c2)ccn1)c1ccc(Br)cc1 | 5.6% (active) | 4.7% (active) | 43.7% | 22.5% | 15.6% | 11.5% | 20% | – | 20.7% | 34.9% | 34.4% | 19.8% | 46.1% | 23.7% | 43.2% | 53.7% | 9.77% (active) | – | 8.59% (active) |
| CC1(C)C=CC[C@]2(C)[C@H]3CC[C@@H]4[C@H]5[C@H](C(=O)/C=C/c6cccnc6)CC[C@]5(CO)CC[C@@]4(C)[C@]3(C)CC[C@@H]12 | -61.7% (active) | -28% (active) | -89.8% (active) | -90.8% (active) | -41.1% (active) | -99.3% (active) | – | -92% (active) | -66.1% (active) | -36.7% (active) | -40% (active) | -100% (active) | -90.7% (active) | -100% (active) | -75.5% (active) | -78.8% (active) | -2.65% (active) | -63.2% (active) | -30.6% (active) |
| CN1CCN(c2nc(-c3cccc4ccccc34)nc3sc4c(c23)CCCCCC4)CC1 | 91.8% | 71.2% | 49.1% | 66.4% | 56.7% | 85.3% | 95.1% | 98.1% | 106% | – | 75.9% | 46% | 113% | 82.7% | – | 94.2% | 75.2% | 87.6% | 74% |
| CCN(CC)CCCCCCNc1ccnc2cc(Cl)ccc12 | 92.6% | 27% | 87% | 85.3% | 87% | 80.8% | 78% | 106% | 128% | 76.5% | 84.9% | 86.1% | 113% | 111% | 84.2% | 118% | 113% | – | 101% |
| Cc1cc(Cl)nc(N(CCCNc2ccnc3cc(Cl)ccc23)Cc2ccco2)n1 | 18.3% | 8.64% (active) | 59.6% | 26.9% | 5.4% (active) | -82.6% (active) | 10.7% | 16.1% | 39.4% | 24.1% | 26.6% | 10.9% | 41.7% | 28.4% | – | 38.1% | 20.6% | – | -1.04% (active) |
| Cc1ccc(Sc2sc(-c3ccccc3)nc2[P+](c2ccccc2)(c2ccccc2)c2ccccc2)cc1 | 1.24% (active) | 3.9% (active) | -3.74% (active) | 13.8% | -30.6% (active) | -97.6% (active) | – | 25.5% | -37.8% (active) | 5.57% (active) | 6% (active) | -39.1% (active) | 14.7% | 6.46% (active) | -14.2% (active) | -43.5% (active) | 7.63% (active) | -33.7% (active) | -48.2% (active) |
| Nc1c(C(=O)Nc2cccc(Cl)c2)sc2ncc(Cl)cc12 | 80.7% | 90.3% | 59.6% | 10.6% | 95.7% | 94.3% | 44.8% | 91.7% | – | – | 79.3% | 80.5% | 118% | 23.9% | 82.6% | 103% | – | 95.5% | 75.8% |
| O=C1c2ccccc2NC(c2cn(-c3ccccc3)nc2-c2cccnc2)N1Cc1ccccc1 (stereo not drawn) | 84.7% | 84.5% | 92.9% | 93.6% | 76.5% | 94.2% | 80.2% | 108% | 88% | 81.3% | 87.3% | 65.4% | 105% | 102% | – | 92% | 91.5% | – | 67.9% |
| Clc1ccc2c(NCCNc3nc(-c4ccccc4)cc(-c4ccccc4)n3)ccnc2c1 | -74.2% (active) | -54.3% (active) | -72.2% (active) | -90.6% (active) | -88.5% (active) | -93.4% (active) | -76.7% (active) | -90.7% (active) | -10.9% (active) | 18.6% | -74.4% (active) | -94.3% (active) | -8.38% (active) | -97.2% (active) | – | 93% | -9.52% (active) | – | -32.2% (active) |
| COc1ccc(C2=NN(c3nc(-c4ccc(OC)cc4)c(C#N)c(=O)n3C)C(=O)CC2)cc1 | 106% | 109% | 86.5% | 100% | 82.4% | 96.3% | 101% | – | 98.4% | 107% | 88.8% | 85.9% | 107% | 101% | 96% | 116% | 91% | – | 96.6% |
| COC(=O)[C@@H]1[C@H]2C[C@H]3c4[nH]c5cc(OC)ccc5c4CCN3C[C@@H]2C[C@H](OC(=O)/C=C/c2ccnc(OC)c2)[C@H]1OC | 71.1% | 75.6% | 53.5% | 78% | 76% | – | 86.5% | 99.2% | 106% | – | 99.2% | 67.5% | 87.3% | 66.1% | – | 79.4% | 93.7% | 86.7% | 75.9% |
